# PubChem BioAssay (NCI)
# Compounds without any hit were thinned out: in the full panel of roughly 83,000, 20% have a hit.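 Growth was measured after 48 h exposure to one concentration of compound in 96-well plates. Values under 10 count as active.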 Values without a mark were called inactive. Active and inactive are the calls of the source.
# Columns and labels:
# Assay in all cases: NCI-60 one-dose screen, 48 h (100 = growth as untreated, 0 = no growth, -100 = all killed)
# Conditions in all cases: 10 µM unless noted
# NCI-H23 lung = system: NCI-H23 lung
# NCI-H226 lung = system: NCI-H226 lung
# NCI-H322M lung = system: NCI-H322M lung
# HOP-62 NSCLC = system: HOP-62 NSCLC
# NCI-H460 lung = system: NCI-H460 lung
# HOP-92 NSCLC = system: HOP-92 NSCLC
# NCI-H522 lung = system: NCI-H522 lung
# A549/ATCC NSCLC = system: A549/ATCC NSCLC
# 786-0 renal = system: 786-0 renal
# COLO 205 colon = system: COLO 205 colon
SMILES,growth (NCI-H23 lung),growth (NCI-H226 lung),growth (NCI-H322M lung),growth (HOP-62 NSCLC),growth (NCI-H460 lung),growth (HOP-92 NSCLC),growth (NCI-H522 lung),growth (A549/ATCC NSCLC),growth (786-0 renal),growth (COLO 205 colon)
CCOC(=O)C1CCN(S(=O)(=O)/N=C2/NC(=O)NC2=C(Cl)Cl)CC1,16.7%,118%,31.1%,20.2%,7.43% (active),-73.9% (active),-69.4% (active),21%,3.63% (active),-69.6% (active)
Nc1c(C(=O)Nc2ccccn2)sc2nc3c(cc12)CCCC3,69%,82.8%,78.7%,45.3%,25.3%,60.2%,29.2%,46.4%,48.7%,49.5%
CCN1CCN(c2ccc(NC(=O)Nc3nc4ccc(-c5ccccc5OC)cc4s3)cc2)CC1,-16.8% (active),56.6%,-86% (active),-66.2% (active),-64.4% (active),2.16% (active),-78.1% (active),-77.1% (active),-80.7% (active),-73.2% (active)
NS(=O)(=O)c1ccc(N2Cc3cc(Cl)ccc3OC3=C2C(=O)N(CC2CCCCC2)C3=O)cc1,-36.5% (active),-23.5% (active),65.4%,-60.9% (active),-55.1% (active),-76.6% (active),-68.6% (active),-43.5% (active),-84.7% (active),-83.2% (active)
CC(C)CSc1nc(Nc2ccccc2)c(C#N)c(-c2ccc(F)cc2)n1,38.7%,6.87% (active),27.9%,7.29% (active),3.5% (active),-47.6% (active),59.1%,21.4%,-45.6% (active),20.3%
COC(=O)/C=C1\SC(=Nc2ccc(C(F)(F)F)cc2)N(CCc2c[nH]c3ccccc23)C1=O,-4.71% (active),-62.7% (active),-11% (active),-64.2% (active),-47.4% (active),-48.7% (active),-65% (active),3.32% (active),-74.1% (active),-62.9% (active)
OCCNc1nc(NCCO)nc(Nc2ccc(C3=NN(c4cc(Cl)cc(Cl)c4)C(c4ccccc4)C3)cc2)n1 (stereo not given),50.1%,96.2%,57.6%,29.1%,23.7%,72.1%,48.1%,35.9%,40.3%,34.4%
COc1c(O)cc2oc3cc(O[C@@H]4OC(C)[C@@H](O)[C@H](O)C4O)c(CC=C(C)C)c(O)c3c(=O)c2c1CC=C(C)C (stereo not given in full),89.4%,90.1%,107%,110%,90.5%,89.2%,68.5%,80%,101%,114%
C[C@@H]1C(=O)[C@@H]2C[C@@H](O)[C@@H](O)C[C@]2(C)[C@H]2CC[C@@]3(C)C(=C12)CC[C@@H]3[C@@](C)(O)[C@H](O)CCC(C)(C)O,103%,99.5%,95.2%,91%,105%,97.5%,89%,92.8%,100%,117%
O=c1[nH]c2ccccc2cc1-c1nc2ccc(Cl)cc2[nH]1,53.5%,55.2%,50.3%,67.2%,18%,7.43% (active),38.2%,40.1%,52.8%,52.2%
CC1(C)[C@@H](O)CC[C@]2(C)[C@H]3CC[C@@H]4[C@H]5[C@H](c6cn(-c7ccccc7)nn6)CC[C@]5(CO)CC[C@@]4(C)[C@]3(C)CC[C@@H]12,92.1%,80.9%,79.7%,93.9%,78.4%,100%,69.4%,74.5%,91.7%,95.2%
Nc1c(C(=O)c2ccccc2)sc2nc(-c3cc4ccccc4o3)cc(-c3ccc(Cl)cc3)c12,89.9%,112%,87%,102%,103%,-6.31% (active),84.7%,106%,107%,99.4%
CCCCOc1nc2ccc(C)cc2cc1/C=C/C(=O)/C=C/c1ccc2c(c1)OCO2,82.4%,96.3%,88%,112%,103%,80.6%,60.6%,78.3%,97.9%,123%
O=c1c2ccccc2n(CC(O)CN2CCCC2)c2c(Br)cccc12 (stereo not given),131%,122%,110%,100%,106%,90.2%,101%,87%,98.8%,82.4%
